Reference: PubChem BioAssay (EPA / NIEHS)
Records with an inconclusive call do not appear. Activity calls are given as the source filed them. The calls were made as follows, unless noted: active = hit-call score of the fitted dose curve at least 0.9, where 1 is the maximum; inactive = score below 0.9.

Key:
[1] = read-out: Monocyte Chemoattractant Protein-1 (MCP1), CCL2 (gene 6347); test: BSK_LPS_MCP1: BioMAP Diversity Plus: LPS Assay for Monocyte Chemoattractant Protein-1 (MCP1) Biomarker Activity (AID 2283081); details: primary human HUVEC with PBMC; actives raise or lower the signal;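 as to AC50: secreted MCP-1 protein quantified by ELISA in culture supernatant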
How it was run: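 ELISA read-out of MCP-1 after 24 h chemical dosing of a human umbilical vein endothelial cell/peripheral blood mononuclear cell co-culture stimulated with LPS. Gain or loss of signal fitted relative to DMSO controls.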

[2] = BSK_LPS_PGE2: BioMAP Diversity Plus: LPS Assay for Prostaglandin E2 (PGE2) Biomarker Activity (AID 2283082); details: primary human HUVEC with PBMC; actives raise or lower the signal;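 as to AC50: secreted prostaglandin E2 measured by ELISA in LPS-stimulated co-culture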
How it was run: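 Endpoint derived from bidirectional curve fitting versus DMSO of ELISA-measured PGE2 in LPS-stimulated human primary vascular co-culture (HUVEC with PBMC) harvested at 24 h.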

[3] = read-out: Macrophage colony-stimulating factor (MCSF), CSF1 (gene 1435); test: BSK_LPS_MCSF: BioMAP Diversity Plus: LPS Assay for Macrophage colony-stimulating factor (MCSF) Biomarker Activity (AID 2283083); details: primary human HUVEC with PBMC; actives raise or lower the signal
How it was run: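 HUVEC + PBMC co-culture (human primary), 24 h post-dose; M-CSF by ELISA; gain/loss of signal fitted bidirectionally vs DMSO baseline.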

[4] = read-out: Tissue Factor, F3 (gene 2152); test: BSK_LPS_TissueFactor: BioMAP Diversity Plus: LPS Assay for Tissue Factor Biomarker Activity (AID 2283084); details: primary human HUVEC with PBMC; actives raise or lower the signal
How it was run: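 HUVEC/PBMC co-culture, LPS-activated; CD142 ELISA read 24 h post-dose; bidirectional curve fit vs DMSO negative control.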

[5] = read-out: Tumor necrosis factor (Homo sapiens) (UniProt P01375); test: BSK_LPS_TNFa: BioMAP Diversity Plus: LPS Assay for Tumour Necrosis Factor alpha (TNFa) Biomarker Activity (AID 2283085); details: primary human HUVEC with PBMC; actives raise or lower the signal
How it was run: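 Primary human vascular co-culture of HUVEC and PBMC; TNFa ELISA 24 h after treatment, analysed as increase or decrease relative to DMSO control.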

[6] = read-out: Vascular cell adhesion molecule 1 (VCAM1), VCAM1 (gene 7412); test: BSK_LPS_VCAM1: BioMAP Diversity Plus: LPS Assay for Vascular cell adhesion molecule 1 (VCAM1) Biomarker Activity (AID 2283086); details: primary human HUVEC with PBMC; actives raise or lower the signal
How it was run: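 Primary human vascular co-culture (umbilical vein endothelium plus PBMC) stimulated with LPS received chemical; 24 h later VCAM-1 was read by ELISA. Overt cytotoxicity was assessed by sulforhodamine B staining of parallel cultures at the same time point.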

CD38, CD38 (gene 952) = test: BSK_SAg_CD38: BioMAP Diversity Plus: SAg Assay for CD38 Biomarker Activity (AID 2283087); details: primary human HUVEC with PBMC; actives raise or lower the signal
How it was run: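 Fluorescence ELISA of cell-surface CD38 served as the read-out, with either increase or decrease fitted against DMSO controls. Cells were a human umbilical vein endothelium plus PBMC co-culture under SEB/TSST-1 stimulation, measured 24 h after dosing.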

CD40, CD40 (gene 958) = test: BSK_SAg_CD40: BioMAP Diversity Plus: SAg Assay for CD40 Biomarker Activity (AID 2283088); details: primary human HUVEC with PBMC; actives raise or lower the signal
How it was run: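 HUVEC/PBMC co-culture, 24 h post-dose; CD40 by ELISA, fluorescence intensity; bidirectional fit vs DMSO negative control.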

CD69, CD69 (gene 969) = test: BSK_SAg_CD69: BioMAP Diversity Plus: SAg Assay for CD69 Biomarker Activity (AID 2283089); details: primary human HUVEC with PBMC; actives raise or lower the signal;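 as to AC50: cell surface CD69 protein quantified by ELISA with fluorescence detection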
How it was run: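 HUVEC co-cultured with PBMC were dosed with chemical, and CD69 was measured by ELISA with fluorescence read-out 24 h later. Bidirectional curve fitting used DMSO as negative control and activity baseline.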

[7] = read-out: Monocyte Chemoattractant Protein-1 (MCP1), CCL2 (gene 6347); test: BSK_SAg_MCP1: BioMAP Diversity Plus: SAg Assay for Monocyte Chemoattractant Protein-1 (MCP1) Biomarker Activity (AID 2283090); details: primary human HUVEC with PBMC; actives raise or lower the signal
How it was run: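 MCP-1 levels in the endothelial–PBMC SAg co-culture were quantified by ELISA at 24 h post-dosing; both increases and decreases versus DMSO scored. Cytotoxicity monitored by SRB total protein in parallel cultures.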

[8] = read-out: E-selectin (Homo sapiens) (UniProt P16581); test: BSK_SAg_Eselectin: BioMAP Diversity Plus: SAg Assay for Eselectin Biomarker Activity (AID 2283091); details: primary human HUVEC with PBMC; actives raise or lower the signal
How it was run: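 E-selectin ELISA readout at 24 h post-dosing in human umbilical vein endothelial cell/PBMC co-culture; gain or loss of signal fitted relative to DMSO baseline.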

[9] = read-out: Monokine induced gamma interferon (MIG), CXCL9 (gene 4283); test: BSK_SAg_MIG: BioMAP Diversity Plus: SAg Assay for Monokine induced gamma interferon (MIG) Biomarker Activity (AID 2283092); details: primary human HUVEC with PBMC; actives raise or lower the signal
How it was run: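 HUVEC plus human PBMC co-culture, chemicals dosed and MIG (CXCL9) quantified by ELISA at 24 h. Bidirectional curve fitting against DMSO as negative control and baseline, so both gain and loss of signal count as activity.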

[10] = BSK_SAg_PBMCCytotoxicity: PBMC Cytotoxicity Assessment in the BioMAP Diversity Plus: SAg Assay (AID 2283093); details: primary human HUVEC with PBMC;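 also: PBMC viability measured as Alamar Blue reduction fluorescence at 546/580 nm; fitted both ways against DMSO so a hit may be loss or gain of signal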;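 as to AC50: PBMC superantigen activated with SEB plus TSST-1 one hour after compound addition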
How it was run: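 Compound added to 75,000 PBMC/well for 1 h; SEB and TSST-1 then added at 20 ng/mL final each; 90 h incubation; Alamar Blue 6 h; read 546/580 nm ex/em. Activity fitted bidirectionally relative to DMSO baseline.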

[11] = read-out: Interleukin-8 (IL8), CXCL8 (gene 3576); test: BSK_SAg_IL8: BioMAP Diversity Plus: SAg Assay for Interleukin-8 (IL8) Biomarker Activity (AID 2283094); details: primary human HUVEC with PBMC; actives raise or lower the signal
How it was run: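 In this co-culture of human umbilical vein endothelium with peripheral blood mononuclear cells, IL-8 is assayed by ELISA at 24 h. DMSO serves as baseline for bidirectional curve fitting.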

[12] = BSK_SAg_SRB: Viability Assessment in the BioMAP Diversity Plus: SAg Assay (AID 2283096); details: primary human HUVEC with PBMC;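 also: cells read one day after compound addition; hits may be either gain or loss of signal compared with DMSO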
How it was run: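 Total protein by sulforhodamine B staining, 24 h after dosing, in HUVEC–PBMC co-culture; DMSO-referenced bidirectional fitting.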

[13] = molecular target: human CYP2A6, CYP2A6 (gene 1548) (UniProt P11509); test: NVS_ADME_hCYP2A6: NovaScreen (NVS) CYP450-related Enzyme Activity (ADME) Assay for human CYP2A6 (AID 2283099; active = hit-call score of the fitted dose curve at least 0.9, where 1 is the maximum)
human CYP2A6, CYP2A6 (gene 1548), sequence (P11509 whole entry, looked up): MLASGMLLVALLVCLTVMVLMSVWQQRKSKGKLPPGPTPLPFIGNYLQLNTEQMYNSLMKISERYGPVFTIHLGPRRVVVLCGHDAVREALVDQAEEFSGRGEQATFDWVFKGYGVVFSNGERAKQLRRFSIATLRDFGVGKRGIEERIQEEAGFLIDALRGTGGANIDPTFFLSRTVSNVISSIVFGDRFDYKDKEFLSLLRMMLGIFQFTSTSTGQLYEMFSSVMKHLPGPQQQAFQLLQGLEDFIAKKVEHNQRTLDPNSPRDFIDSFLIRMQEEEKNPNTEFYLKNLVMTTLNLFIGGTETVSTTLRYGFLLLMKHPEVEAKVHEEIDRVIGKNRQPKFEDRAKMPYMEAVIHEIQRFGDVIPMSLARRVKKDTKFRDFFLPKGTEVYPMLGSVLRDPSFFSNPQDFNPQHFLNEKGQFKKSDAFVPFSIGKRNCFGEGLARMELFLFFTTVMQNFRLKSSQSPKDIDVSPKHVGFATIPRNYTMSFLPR
How it was run: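 Insect-cell-expressed human CYP2A6 enzyme activity measured by fluorescence intensity 0.5 hour post-dosing. Compounds screened at 10 uM in duplicate, then hits tested singly in concentration series (max 20 uM); acetonitrile baseline.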

[14] = BSK_SAg_Proliferation: Cell Proliferation Assessment in the BioMAP Diversity Plus: SAg Assay (AID 2283095); details: primary human HUVEC with PBMC;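 also: relative cell number as total protein by SRB absorbance in sub-confluent culture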
How it was run: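 Readout is SRB-stained protein (560 nm) in a primary human HUVEC and PBMC co-culture; sub-confluent cultures are read at 96 h. Activity is fitted bidirectionally using DMSO as baseline.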

[15] = molecular target: human CYP19A1, CYP19A1 (gene 1588) (UniProt P11511); test: NVS_ADME_hCYP19A1: NovaScreen (NVS) CYP450-related Enzyme Activity (ADME) Assay for human CYP19A1 (AID 2283098; active = hit-call score of the fitted dose curve at least 0.9, where 1 is the maximum)
human CYP19A1, CYP19A1 (gene 1588), sequence (P11511 whole entry, looked up): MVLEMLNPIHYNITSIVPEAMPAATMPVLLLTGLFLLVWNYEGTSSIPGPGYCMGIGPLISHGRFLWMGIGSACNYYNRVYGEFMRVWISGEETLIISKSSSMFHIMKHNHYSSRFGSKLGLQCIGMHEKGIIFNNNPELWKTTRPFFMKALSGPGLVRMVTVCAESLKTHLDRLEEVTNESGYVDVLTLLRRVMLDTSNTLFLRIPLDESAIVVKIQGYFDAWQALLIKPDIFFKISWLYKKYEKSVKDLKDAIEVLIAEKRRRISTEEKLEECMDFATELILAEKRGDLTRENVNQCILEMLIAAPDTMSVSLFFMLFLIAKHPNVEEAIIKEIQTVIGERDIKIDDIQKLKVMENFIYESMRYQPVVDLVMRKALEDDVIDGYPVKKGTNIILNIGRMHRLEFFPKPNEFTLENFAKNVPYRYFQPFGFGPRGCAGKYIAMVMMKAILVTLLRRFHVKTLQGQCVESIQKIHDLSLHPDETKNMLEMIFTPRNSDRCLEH
How it was run: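 Biochem, cell-free; recombinant enzyme + specific substrate; fluorescence intensity at 0.5 h post-dose; 10 uM duplicate primary, conc. series for actives; acetonitrile = negative control/baseline; positive and negative controls on every plate.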

[16] = molecular target: human CYP1A1, CYP1A1 (gene 1543) (UniProt P04798); test: NVS_ADME_hCYP1A1: NovaScreen (NVS) CYP450-related Enzyme Activity (ADME) Assay for human CYP1A1 (AID 2283100; active = hit-call score of the fitted dose curve at least 0.9, where 1 is the maximum)
human CYP1A1, CYP1A1 (gene 1543), sequence (P04798 whole entry, looked up): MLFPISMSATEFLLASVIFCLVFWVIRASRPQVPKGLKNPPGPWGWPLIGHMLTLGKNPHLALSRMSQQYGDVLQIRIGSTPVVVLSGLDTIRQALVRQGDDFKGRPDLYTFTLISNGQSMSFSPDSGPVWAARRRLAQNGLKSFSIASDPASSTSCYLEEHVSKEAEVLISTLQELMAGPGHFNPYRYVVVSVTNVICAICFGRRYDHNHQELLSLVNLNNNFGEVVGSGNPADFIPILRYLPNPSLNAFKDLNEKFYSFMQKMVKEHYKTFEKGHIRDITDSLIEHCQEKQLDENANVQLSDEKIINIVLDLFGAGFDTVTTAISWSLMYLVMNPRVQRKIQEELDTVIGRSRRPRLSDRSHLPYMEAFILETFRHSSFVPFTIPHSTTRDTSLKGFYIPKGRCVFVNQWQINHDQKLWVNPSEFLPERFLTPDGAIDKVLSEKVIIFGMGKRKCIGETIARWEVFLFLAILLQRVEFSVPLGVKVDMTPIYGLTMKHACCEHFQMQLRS
How it was run: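 Read-out: fluorescence intensity from enzymatic turnover of substrate by recombinant CYP1A1, loss of signal indicating inhibition. Incubation 1 h post-dose. Primary single-point 10 uM in duplicate; actives rerun singly with top concentration 20 uM.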

Measured: AC50

E-selectin (Homo sapiens), sequence (P16581 whole entry, looked up): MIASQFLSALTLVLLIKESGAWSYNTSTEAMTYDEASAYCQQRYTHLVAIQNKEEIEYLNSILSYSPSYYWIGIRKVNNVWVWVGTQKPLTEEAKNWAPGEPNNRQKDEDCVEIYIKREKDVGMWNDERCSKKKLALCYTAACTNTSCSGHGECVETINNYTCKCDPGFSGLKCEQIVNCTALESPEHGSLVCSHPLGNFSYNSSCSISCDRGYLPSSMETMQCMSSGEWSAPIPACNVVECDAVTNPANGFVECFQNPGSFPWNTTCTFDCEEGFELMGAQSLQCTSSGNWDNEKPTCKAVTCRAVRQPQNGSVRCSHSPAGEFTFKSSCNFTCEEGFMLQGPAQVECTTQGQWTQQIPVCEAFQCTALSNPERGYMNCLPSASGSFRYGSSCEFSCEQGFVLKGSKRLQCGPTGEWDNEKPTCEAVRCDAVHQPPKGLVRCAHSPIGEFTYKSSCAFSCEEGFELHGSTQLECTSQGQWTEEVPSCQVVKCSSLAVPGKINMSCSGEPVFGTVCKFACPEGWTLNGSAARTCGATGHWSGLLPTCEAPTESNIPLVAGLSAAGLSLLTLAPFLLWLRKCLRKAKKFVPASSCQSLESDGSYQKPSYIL
Tumor necrosis factor (Homo sapiens), sequence (P01375 whole entry, looked up): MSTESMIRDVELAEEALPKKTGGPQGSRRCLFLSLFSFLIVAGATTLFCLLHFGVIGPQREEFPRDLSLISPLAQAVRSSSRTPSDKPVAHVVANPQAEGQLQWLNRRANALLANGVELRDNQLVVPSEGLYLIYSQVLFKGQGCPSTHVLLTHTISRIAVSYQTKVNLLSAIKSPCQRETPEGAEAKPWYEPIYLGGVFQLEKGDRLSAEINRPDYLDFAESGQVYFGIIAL

CCc1nc(N)nc(N)c1-c1ccc(Cl)cc1
not listed: [14] | [15] | [16]
inactive: all other assays above

NCCOCCOCCN
not listed: [13] | [14] | [15] | [16]
inactive: all other assays above

OCC(CO)n1cnc(-c2ccc(F)cc2)c1-c1ccnc(Oc2ccccc2)n1
active: [1] 0.51 µM | [2] 0.356 µM | [3] 1.72 µM | [4] 0.532 µM | [5] 0.416 µM | CD69, CD69 (gene 969) 3.97 µM | [7] 2.02 µM | [10] 2.47 µM | [11] 0.24 µM | [14] 18.1 µM
inactive: [6] | CD38, CD38 (gene 952) | CD40, CD40 (gene 958) | [9] | [12]

O=Cc1ccccc1C=O
active: [5] 1.53 µM
not listed: [8] | [13] | [15] | [16]
inactive: all other assays above

C/C=C/C=C/C(=O)O
not listed: [13] | [14] | [16]
inactive: all other assays above

CO[C@@H]1COCC[C@@H]1N[C@@H]1CC[C@@](C(=O)N2CCc3ncc(C(F)(F)F)cc3C2)(C(C)C)C1
not listed: [13] | [14] | [15] | [16]
inactive: all other assays above

CN(C)C(=O)NC1(c2ccccc2)CCN(CCC[C@]2(c3ccc(Cl)c(Cl)c3)CCCN(C(=O)c3ccccc3)C2)CC1
active: [6] 6.96 µM | [10] 7.62 µM
not listed: [14] | [15] | [16]
inactive: all other assays above

CC(=O)OC1CC(C)OC(C)O1 (centres undefined)
not listed: [13] | [14] | [15]
inactive: all other assays above
